# From PubChem
# Hits are enriched below; roughly 2.4% of the tested compounds scored in any of these assays.
# M1 PAM parental – counter-screen for M1 PAMs: effect in parental CHO-K1 cells; ATP EC20, Fluo-8 calcium fluorescence; 0% at ATP EC20, 100% at ATP max; activation, % at 3 µM; actives 0.02% (n = 360,000); AID 602247;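 active = activation above the run cutoff, the mean activation of all test compounds plus 3 SD, cut at about 40% in these data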;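 also: peak over basal fluorescence ratio in a 140 s read after ATP addition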
# M1 antag – antagonists of human M1 muscarinic receptor. actives 1.3% (n = 360,000). P11229. CHO-K1 hM1, Fluo-8 calcium fluorescence, ACh EC80 antagonist. inhibition, % at 3 µM;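 active = percent inhibition above its own plate's cutoff, namely the mean of that plate's compound wells plus 3 SD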;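 also: peak over basal fluorescence ratio during 140 s after agonist addition; 0% = ACh EC80 plus DMSO and 100% = DMSO alone without agonist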
# Target sequence (P11229 whole entry, looked up): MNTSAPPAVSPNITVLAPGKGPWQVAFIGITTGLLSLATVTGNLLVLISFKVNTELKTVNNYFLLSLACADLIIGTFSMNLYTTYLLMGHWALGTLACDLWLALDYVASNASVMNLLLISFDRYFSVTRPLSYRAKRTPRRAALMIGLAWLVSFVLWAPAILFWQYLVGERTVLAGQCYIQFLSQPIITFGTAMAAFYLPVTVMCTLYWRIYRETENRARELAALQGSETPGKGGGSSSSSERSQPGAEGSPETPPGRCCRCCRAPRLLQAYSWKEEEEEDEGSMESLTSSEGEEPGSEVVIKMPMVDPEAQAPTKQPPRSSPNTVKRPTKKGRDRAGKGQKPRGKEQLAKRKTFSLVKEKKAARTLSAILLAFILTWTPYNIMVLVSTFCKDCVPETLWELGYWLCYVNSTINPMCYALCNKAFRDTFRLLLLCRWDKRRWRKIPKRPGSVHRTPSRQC
# M1 ag – agonists of human M1 muscarinic receptor; CHO-K1 hM1, Fluo-8 calcium fluorescence, agonist mode; 0% DMSO, 100% acetylcholine EC100; P11229; activation, % at 3 µM; actives 0.33% (n = 360,000); AID 588814;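 active = activation above the run's mean compound activation plus 3 SD, cut at about 16% in these data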;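 also: peak over basal fluorescence ratio within a 140 s kinetic read after compound addition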
# CHO-K1 Ca antag – M1 antagonist counterscreen hit in parental CHO-K1 cells; ATP-induced calcium, Fluo-8 fluorescence; inhibition, % at 3 µM; actives 0.6% (n = 360,000); AID 602250;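 active = inhibition above a per-plate cutoff, the plate's mean sample inhibition plus 3 SD, cut at about 24% in these data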;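 also: 0% = DMSO plus EC80 ATP and 100% = DMSO alone without ATP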
# M1 PAM – positive allosteric modulators of human M1 muscarinic receptor | actives 0.088% (n = 360,000) | CHO-K1 hM1, Fluo-8 calcium fluorescence, ACh EC20; 0% = ACh EC20, 100% = maximal ACh | activation, % at 3 µM; in the data active = activation above about 19%, passing the limit was not always enough
# CHO-K1 Ca ag – M1 agonist counterscreen hit in parental CHO-K1 cells; AID 602248; Fluo-8 calcium fluorescence; scaled to maximal ATP response, vehicle zero; actives 0.48% (n = 360,000); activation, % at 3 µM; in the data active = activation above about 15%;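 also: untransfected CHO-K1 host cells lacking M1 receptor as counterscreen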
# * marks the source's active call; other numbers are inactive results.
SMILES,M1 PAM parental,M1 antag,M1 ag,CHO-K1 Ca antag,M1 PAM,CHO-K1 Ca ag
CSc1nc(C)c(C(=O)C[n+]2ccccc2)cc1C#N,16,28*,-7,-10,-14,0
CCc1cccc(NS(=O)(=O)c2c(C)nc3sc(CC)nn3c2=O)c1,3,73*,-9,1,-29,2
Cn1c(CCNS(=O)(=O)c2ccccc2)nnc1SCc1cccnc1,-2,7,-3,-2,0,0
COc1ccccc1NS(=O)(=O)c1cccc(C(=O)NCC(c2ccccc2OC)N2CCCC2)c1 (stereo not drawn),-5,42*,-7,-13,-20,1
COc1ccc(S(=O)(=O)NCC(=O)N(CC(=O)NCc2ccccc2)Cc2ccco2)cc1,-9,-18,-5,-5,13,1
O=c1cc(-c2c(O)c3ccccc3n(Cc3ccccc3)c2=O)[nH][nH]1,10,-3,-5,9,5,17*
O=C(OCCCN1CCCC1)C1(c2ccccc2)CCCC1,8,96*,-6,3,-21,0
CCC(=O)Nc1cc2c(cc1Cl)-c1ccccc1C2,-4,-7,1,-10,0,2
O=C(COC(=O)C1CC2CCCC(C1)C2=O)Nc1ccccc1 (stereo not drawn),10,0,-2,-12,5,1
COc1ccc(C(C(=O)NCC2CCCO2)N(Cc2cccs2)C(=O)c2snc(C(N)=O)c2N)cc1 (stereo not drawn),-16,22*,-1,8,-14,7
CCCC/C=C/C(NC(=O)c1ccc(C(=O)OC)cc1)c1ccccc1 (stereo not drawn),13,16,-9,-12,-12,0
CC(C)C(=O)N[C@H]1CCC2C3CC=C4C[C@@H](O)CC[C@]4(C)C3CC[C@@]21C (stereo partly drawn),6,-17,-7,-5,11,0
Cc1cc(OCC(=O)N(Cc2ccco2)c2c(N)n(Cc3ccccc3)c(=O)[nH]c2=O)ccc1Cl,6,1,-4,-3,0,0
O=[N+]([O-])c1cccc(COc2ccc(CN3CCOCC3)cc2)c1,16,49*,-4,-13,-26,2
CC(Oc1cccc2ccccc12)C(=O)N/N=C/c1cccnc1 (stereo not drawn),20,-15,1,-7,14,4
CN(CC(=O)Nc1cccc(F)c1)C(=O)c1ccc2c(c1)CC(c1ccccc1)OC2=O (stereo not drawn),-19,9,1,19,-2,8
Cc1ccc(S(=O)(=O)N2CCN(C(=O)COC(=O)CCOc3ccc(C(C)(C)C)cc3)CC2)cc1,-6,34*,3,-3,-11,8
CC(N)c1csc(Nc2ncccn2)n1 (stereo not drawn),-5,-2,-4,25*,0,1
COc1ncnc2c1ncn2CCCNCc1ccc2c(c1)OCO2,8,-8,-7,-7,5,0
Cc1nc2ccc(NS(=O)(=O)c3c(F)cc(F)cc3Br)cc2s1,-21,37*,-1,1,-15,10
CCN1C(=O)S/C(=C/c2ccc(Sc3nc4ccccc4[nH]3)o2)C1=O,16,31*,0,-3,-20,9
CCCCC(=O)Nc1ncc(S(=O)(=O)c2ccc([N+](=O)[O-])cc2)s1,16,-4,23*,-2,11,9
O=C(O)CCCC(=O)Nc1nc(-c2ccc(F)cc2)cs1,9,-12,-2,-5,5,0
Cc1ccc(C(=O)NCCNc2ncc(C(F)(F)F)cc2Cl)cc1[N+](=O)[O-],-2,46*,-11,-3,-32,2
CCN(CC)CCOC(=O)C1(c2ccccc2)CCOCC1,-7,8,-7,10,-23,0
CN(C)c1nccc(N(Cc2ccccc2)Cc2ccccc2)c1C#N,7,55*,-5,-10,-22,0
CCOc1ccc(-c2c(C(=O)N/N=C/c3ccco3)nnn2-c2nonc2N)cc1,-17,2,18*,-7,-5,5
CC(=O)OCCCN(C)CC/C=C1/c2ccccc2CSc2ccccc21,11,74*,-6,-5,-25,2
